Screens from PubChem.
Tau fil binding – tau filament binding. P10636. recombinant tau filaments, thioflavin S fluorescence, 15 h; filaments grown with octadecylsulfate alongside compound. Potency, µM (titrated, usually from 57.1 µM), inactives show at the highest dose activity change, negative = inhibition. hit rate 2% among 71,000;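 note: % is set by controls: 0 for no effect and ±100 for the full control effect; actives lower thioflavin S fluorescence by blocking filaments or displacing dye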
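Assay mix: 1 uM His-tagged tau, 30 uM sodium octadecylsulfate, thioflavine S dye in HEPES/NaCl/DTT buffer. Compound is added prior to the inducer. Fluorescence after 15 h at 37 C.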
HEK293 cAMP cs – parental HEK293 cAMP activation (counter-screen) | hit rate 2.5% among 73,000 | Potency, µM (top dose mostly 57.1 µM), for the others: at the top dose activation, usual class: activators | parental HEK293 CNG cAMP sensor, membrane potential fluorescence; note: % of control where 0% means no effect; nearly all actives have a fitted effect of over 55% in size
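Counterscreen for endogenous-receptor signalling: CNG-channel HEK 293 cells report cAMP rise by membrane depolarization. After 60 min dye equilibration with 100 uM RO 20-1724, compounds incubated 30 min before bottom-read fluorescence at 590 nm.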
Luciferase inh – blocks Photinus pyralis firefly luciferase activity | P08659 | purified firefly luciferase, luminescence, 8 min | Potency, µM (doses to about 57.1 µM), inactives show at the top dose activity change, negative = inhibition, hits mostly inhibitors | hit rate 2.2% among 72,000 | AID 411; note: % is set by controls: 0 for no effect and ±100 for the full control effect; nearly all actives have a fitted effect of over 40% in size
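qHTS concentration-response profiling: light output of P. pyralis luciferase with luciferin and 10 uM ATP, imidazole buffer pH 7.2. Read by luminescence after 8-min room-temperature incubation.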
PK Bst – alters activity of Bacillus stearothermophilus pyruvate kinase | purified pyruvate kinase, luminescence ATP production; ribose 5-phosphate activator present at AC10 | Potency, µM | hit rate 1.2% among 51,000 | AID 361; in the data active = potency below about 11 µM; inconclusive = mostly about 12 µM to 25 µM;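 the screen sought inhibitors and activators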;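 note: scaled between full activation by ribose 5 phosphate and full inhibition by luteolin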
TSHR ag – activates the human thyroid stimulating hormone receptor | P16473 | HEK293-CNG-TSHR cells (CNG channel as cAMP sensor), membrane potential dye, cAMP | Potency, µM (doses to about 57.1 µM), without a hit: top-dose activation, actives largely listed as activators | hit rate 0.48% among 73,000; active = well fitted activation curve with a large enough effect in the main read-out, with a control signal flat, not every such curve was filed as active; inconclusive = small, poorly fitted or top-dose-only effect, or a change in a side signal; inactive = no such curve, though single readings can be large or run the other way; % of control where 0% means no effect;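 note: the control signal comes from parental cells without the receptor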
Target sequence (P16473 whole entry, looked up): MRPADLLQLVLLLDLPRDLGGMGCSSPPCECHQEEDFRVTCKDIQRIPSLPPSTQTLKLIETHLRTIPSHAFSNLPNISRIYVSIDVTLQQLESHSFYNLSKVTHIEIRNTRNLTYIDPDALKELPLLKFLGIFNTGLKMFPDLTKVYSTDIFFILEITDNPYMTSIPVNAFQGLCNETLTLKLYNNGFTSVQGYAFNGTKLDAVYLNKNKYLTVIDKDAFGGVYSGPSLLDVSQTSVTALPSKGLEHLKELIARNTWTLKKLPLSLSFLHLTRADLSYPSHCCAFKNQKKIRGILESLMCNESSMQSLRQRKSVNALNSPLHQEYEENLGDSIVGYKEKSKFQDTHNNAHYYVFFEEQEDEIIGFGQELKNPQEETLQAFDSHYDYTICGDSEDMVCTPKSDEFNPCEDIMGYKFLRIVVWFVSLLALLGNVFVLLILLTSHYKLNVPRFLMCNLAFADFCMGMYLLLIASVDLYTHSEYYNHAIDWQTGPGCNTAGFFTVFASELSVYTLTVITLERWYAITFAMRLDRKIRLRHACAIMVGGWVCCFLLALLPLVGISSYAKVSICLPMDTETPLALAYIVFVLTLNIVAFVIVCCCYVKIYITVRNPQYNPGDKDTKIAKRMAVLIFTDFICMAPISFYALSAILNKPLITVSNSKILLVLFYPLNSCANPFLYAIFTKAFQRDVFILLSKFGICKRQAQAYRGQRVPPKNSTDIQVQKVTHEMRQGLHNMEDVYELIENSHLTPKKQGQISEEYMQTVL
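cAMP rise detected as CNG-channel membrane depolarization by fluorescent dye (emission 590 nm), 30 min after compound, following 60 min dye loading containing 100 uM RO 20-1724 at room temperature. Cells: TSHR/CNG HEK 293, with parental CNG HEK 293 as control.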
ERK AVP block – inhibitors of vasopressin-stimulated ERK signaling pathway | HEK293-V1b, vasopressin-stimulated pERK AlphaScreen | Potency, µM (titrated, usually from 57.5 µM), for the others: top-dose activity, negative = inhibition, most hits filed as inhibitors | hit rate 0.99% among 72,000; note: % is set by controls: 0 for no effect and ±100 for the full control effect; nearly all actives have a fitted effect of over 55% in size
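HEK293 cells stably expressing V1b receptor, preincubated 30 min at 37 °C with compound, then stimulated 5 min with 25 nM vasopressin. Phospho-ERK by AlphaScreen SureFire after 5 h RT; normalized to DMSO and vasopressin; AC50 by Hill fit.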
Numbers without * were called inactive; i = inactive; ? = inconclusive; / = not tested or not shown; [ ] = another dose, or the depositor's remark. A selection: hits, their analogues and other compounds. The true share with any hit is near 7.2%. Unless noted, calls come from the whole dose curve; as a rule, active = well fitted curve in the direction sought with a large enough effect; inconclusive = small, poorly fitted or top-dose-only effect, or another doubt; inactive = no such curve, though single readings can be large; an effect the other way counts as inactive or inconclusive. Potency is the fitted concentration of half-maximal effect.

SMILES | Tau fil binding | HEK293 cAMP cs | Luciferase inh | PK Bst | TSHR ag | ERK AVP block
CCOc1ccc(C(=O)Nc2nnn(CC)n2)cc1 | 2% | 4% | 25µM* | / | 1% | -10%
COC(=O)N1CCC2(CC1)CN(c1ccccn1)C2 | -8% | -3% | 0%[11.4 µM] | / | -1% | -11%
COC(OC)[C@@H](C)[C@H](OC)[C@@H](C)[C@H](OC)c1ccccc1 | / | -2%[11.4 µM] | -1%[11.4 µM] | / | -6%[11.4 µM] | 7%[11.5 µM]
CCCS(=O)(=O)N1CCN(C(=O)c2cccnc2)CC1 | / | -2% | / | / | 1% | /
c1ccc(CCNc2c3c(nc4ncnn24)CCC3)cc1 | 3% | 6.3µM* | 0% | / | ? | ?
CCc1nc2n[nH]c(N)c2c2c1CCCC2 | / | / | 1%[25.5 µM] | >26 | / | /
Cc1cccc(N2CCN(C(=O)C3CCN(S(=O)(=O)c4cccc5cccnc45)CC3)CC2C)c1 (stereo not given) | -3% | 6% | 1% | / | 6% | -20%
CCOC(=O)CCS(=O)(=O)c1nc(-c2ccccc2)cc(C(F)(F)F)n1 | ? | 16% | -1% | / | 14% | 35%
CCN(C1CCCCC1)S(=O)(=O)c1cn(C)c(=O)n(C)c1=O | 2% | 3.2µM* | -5% | / | ? | /
CC(C)N(Cc1nc(-c2ccc(Cl)cc2)no1)C(=O)CCC1CCCC1 | -10% | 20µM* | -10% | / | ? | 112%
CN(Cc1ccco1)c1ncncc1-c1ccccc1Cl | 71% | 5% | 0%[2.29 µM] | / | -3% | -8%
CCSC[C@@H](N)C(=O)O | 7%[11.4 µM] | -10%[11.4 µM] | 5%[11.4 µM] | / | 1%[11.4 µM] | -4%[11.5 µM]
FC(F)(F)c1cc(-c2ccco2)nc(NCc2cccnc2)n1 | 20µM* | 25µM* | -2% | >57 | ? | ?
CC(=O)OCC(=O)[C@@]1(O)CCC2C3CC(C)C4=CC(=O)C=CC4(C)C3C(O)CC21C (stereo not given in full) | / | / | / | / | / | 7%
O=C(/C=C\c1ccccc1)c1ccccc1O | / | 3%[11.4 µM] | -7%[11.4 µM] | / | -5%[11.4 µM] | -20%[11.5 µM]
CN(C)c1ccc(-c2ccc3ncnc(N(C)C)c3c2)cc1 | 5µM* | -17% | 0%[2.29 µM] | / | -1% | ?
c1ccc(-c2noc(C34CC5CC(CC(C5)C3)C4)n2)nc1 | 2% | 14% | 16µM* | / | / | 2%
COc1cc(OC)c(C2N(c3ccc(Cl)c(Cl)c3)C(=O)C3CCCN32)cc1OC (stereo not given) | -9% | -5% | -1% | >57 | 4% | -9%
COc1cccc(-c2nc(NCCN3CCOCC3)c3ccccc3n2)c1 | -6% | -9% | -1%[2.29 µM] | / | 10% | -9%
CCOC(=O)c1ccccc1NC(=O)CSc1nc2ccccc2o1 | -1% | 25µM* | 3% | >57 | ? | -10%
CN(C)S(=O)(=O)c1ccc(NS(=O)(=O)/C=C/c2ccccc2)cc1 | -4% | 12% | -6% | >57 | 4% | -18%
O=C(/C=C\c1ccc(O)cc1)c1ccc(O)cc1O | 10% | -18% | 25µM* | / | -24% | ?
CCN1c2ccccc2NC2N=C(OC)C(c3ccccc3)C21 (stereo not given) | 32µM* | ? | -1% | / | ? | ?
CCc1ccc(CNc2ccc(O)cc2)cc1 | 10µM* | -18% | -9% | / | -8% | ?
O=c1[nH]c2ccccc2c2nc3ccccn3c12 | -2% | 0% | ? | 4.3* | -2% | -24%
SMILES | Tau fil binding | HEK293 cAMP cs | Luciferase inh | PK Bst | TSHR ag | ERK AVP block
Cc1ccc2nsnc2c1S(=O)(=O)N1CCN(Cc2ccc3c(c2)OCO3)CC1 | 16µM* | 5% | 1% | / | 17% | -25%
CCC1=C(OC(=O)N(CC)CC)N2C(=O)OC(=NCCOC)[C@]2(C)[C@H]2C1=CC[C@H]1C(=O)NC(=O)[C@H]12 | / | / | / | / | / | 3%
CCNc1ncc2nc(C)c(=O)n(Cc3cccs3)c2n1 | 3% | ? | 1%[11.4 µM] | / | ? | 16µM*
COc1ccc(-c2ccc(SCC(=O)Nc3cc(C)on3)nn2)cc1OC | 0% | 1% | 13µM* | i | 1% | -22%
Cc1cnc(C(=O)Nc2cccc3cccnc23)cn1 | -11% | 10% | 0% | >57 | 9% | -4%
c1cc(-c2nnc(-c3ccncc3)o2)ccn1 | -1% | -4% | 2% | / | -12% | 2%
CNc1ncnc2c1ncn2[C@@H]1O[C@@H](CO)[C@H](O)[C@@H]1O | 0% | -18% | -4% | / | 9% | 29%
c1ccc(N(c2ccccc2)c2nc(-n3ccnc3)nc(-n3ccnc3)n2)cc1 | 129% | 25µM* | 2% | >57 | ? | 4%
O=C(Nc1ccc2c(c1)OCO2)C1CCCN(S(=O)(=O)c2cccs2)C1 (stereo not given) | -4% | 10% | 3% | >57 | 2% | -28%
CC(=O)OCC1OC(C#Cc2ccc(C(C)(C)C)cc2)C=CC1OC(C)=O (stereo not given) | / | 6%[11.4 µM] | / | / | 1%[11.4 µM] | 0%[11.5 µM]
O=C(CSc1nc2c(c(C(F)(F)F)n1)CCc1ccccc1-2)NCc1ccco1 | 49% | 25µM* | 0% | >57 | ? | 14%
Nc1ccccc1C(=O)CC(N)C(=O)O (stereo not given) | / | / | / | / | / | 7%
O=C(Nc1ccccc1)N1CCCC2(CCN(C(=O)c3ccco3)CC2)C1 | 0% | 7% | 1%[11.4 µM] | / | 8% | -17%
CCCCn1c(=N)n(CC(O)COc2ccccc2)c2ccccc21 (stereo not given) | 4% | 1.3µM* | 0% | >57 | ? | -9%
CC(C)C1=C[C@@]23CC[C@@H]4[C@](C)(CCC[C@@]4(C)C(=O)O)[C@@H]2C[C@@H]1[C@@H](C(=O)O)[C@@H]3C(=O)O | 5%[11.4 µM] | -5%[11.4 µM] | 4%[11.4 µM] | / | 3%[11.4 µM] | 13%[11.5 µM]
COc1ccc(CNC(=O)C(OC(C)=O)c2ccccn2)cc1 (stereo not given) | -13% | 7.9µM* | 4% | >57 | ? | 12%
Cc1noc(C)c1-c1ccc2ncnc(Nc3ccc(F)cc3)c2c1 | 8% | 12% | 1%[2.29 µM] | / | 10% | 14%
COc1cc2c(cc1OC)Cc1cc(OC)c(OC)cc1Cc1cc(OC)c(OC)cc1C2 | / | / | / | / | / | 6%
O=C(Nc1cnn(C23CC4CC(CC(C4)C2)C3)c1)c1cnn2cccnc12 | -5% | 8% | 2.5µM* | ? | 2% | -25%
COCCn1c(=O)c(-c2cccs2)nc2cnc(N3CCNCC3)nc21 | i | ? | -4%[11.4 µM] | / | ? | 29%
COc1ccc(CNc2ncncc2-c2ccoc2)c(OC)c1 | -18% | 10µM* | 3%[2.29 µM] | / | ? | -10%
O=C(Nc1cccc(F)c1)N1CC2(CCN(S(=O)(=O)c3ccccc3)CC2)C1 | 6% | 2% | 1%[11.4 µM] | / | 7% | -5%
[O-][n+]1onc2c1CCc1nnc(-c3ccccc3)cc1-2 | -23% | -2% | 2% | >57 | 1% | 19%
c1cncc(-c2nc(N3CCCCCC3)c3ccccc3n2)c1 | 141% | 25µM* | 1% | >57 | ? | 20µM*
Cn1c(CSc2nc3ccc(Br)cc3[nH]2)nc2ccccc21 | 64% | 12% | -6% | / | 11% | 20µM*
